The assay concerns the target dTDP-4-dehydrorhamnose reductase (Mycobacterium tuberculosis (strain ATCC 25618 / H37Rv)) + dTDP-4-dehydrorhamnose 3,5-epimerase (Mycobacterium tuberculosis (strain ATCC 25618 / H37Rv)) (UniProt P9WH09+P9WH11). As to the kind of experiment: M. tuberculosis RmlC/RmlD coupled enzyme inhibitors, primary screen, biochemical, compound mixtures, 384-well, from 1536-well plates (AID 1533). The following applies: RmlC+RmlD coupled enzyme assay, percent inhibition, primary screen in compound mixtures, stronger effect = higher value.

[1] abbreviates: measured here: mean retest inhibition, at 5.5 µM.

SMILES strings stand for the structures. The campaign covered roughly 160,000 compounds. About 45 (0.03%) were called active. The sample holds actives, similar compounds and a random draw of the others, so the mix is not that of the screen. Cut-off read from the data, not from the text of the source: active = inhibition mostly above about 34% (no sharp cut-off); inconclusive = no clear call, values can overlap the other calls; inactive = mostly below about 22%.

Chain of dTDP-4-dehydrorhamnose reductase (Mycobacterium tuberculosis (strain ATCC 25618 / H37Rv)) + dTDP-4-dehydrorhamnose 3,5-epimerase (Mycobacterium tuberculosis (strain ATCC 25618 / H37Rv)) (P9WH09 whole entry, looked up): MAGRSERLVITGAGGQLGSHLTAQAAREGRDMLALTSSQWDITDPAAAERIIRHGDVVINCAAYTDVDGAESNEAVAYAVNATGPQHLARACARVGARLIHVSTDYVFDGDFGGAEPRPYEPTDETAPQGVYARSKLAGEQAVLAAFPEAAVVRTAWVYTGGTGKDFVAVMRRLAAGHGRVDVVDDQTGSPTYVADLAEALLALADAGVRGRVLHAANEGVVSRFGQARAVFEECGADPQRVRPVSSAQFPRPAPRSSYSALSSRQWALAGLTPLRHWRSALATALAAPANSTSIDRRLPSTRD
Chain of dTDP-4-dehydrorhamnose reductase (Mycobacterium tuberculosis (strain ATCC 25618 / H37Rv)) + dTDP-4-dehydrorhamnose 3,5-epimerase (Mycobacterium tuberculosis (strain ATCC 25618 / H37Rv)) (P9WH11 whole entry, looked up): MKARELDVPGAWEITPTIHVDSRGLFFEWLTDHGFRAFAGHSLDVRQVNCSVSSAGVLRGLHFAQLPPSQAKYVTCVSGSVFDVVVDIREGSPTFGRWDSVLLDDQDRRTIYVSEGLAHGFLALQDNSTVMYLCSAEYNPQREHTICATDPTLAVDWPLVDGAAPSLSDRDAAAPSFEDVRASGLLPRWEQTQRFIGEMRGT

One may read the inhibition as the change of the read-out against control, counted positive when it falls. As to `CC1Cc2ccccc2N1C1=CC(=O)CC(C)(C)C1` (centres undefined), the inhibition (at 3.6 µM) was 10.6% (inactive). `COc1ccc2[nH]c(C(=O)Nc3ccccc3Cl)cc2c1`: the inhibition (at 3.6 µM) is -0.28% (inactive). As for `Cc1c(NC(=O)CN2C(=O)C(=O)N(Cc3ccccc3)C2=O)c(=O)n(-c2ccccc2)n1C`, the inhibition (at 3.6 µM) is 7.63% (inactive). On the same count and under the same terms, in the case of `COc1ccc(NC(=O)C2CCC(CNc3c(N4CCCCC4)c(=O)c3=O)CC2)c(OC)c1` (centres undefined) it was 1.5% (inactive). Take `Cc1ccc(SCc2c(C(=O)N/N=C/C3CC=CCC3)nnn2-c2nonc2N)cc1` (centres undefined): the inhibition (at 3.6 µM) was 9.89% (inactive). The same measure, in the same setting: in the case of `COc1cccc(C(=O)n2ccc(-c3cccs3)n2)c1` it was 2.94% (inactive); in that of `CC(=O)c1sc(NC(=O)C2=NN(c3ccccc3)C(=O)CC2)nc1C`, -9.61% (inactive); in that of `O=C1C2C3C=CC(C3)C2C(=O)N1c1ccc(-c2nc3ccccc3c(=O)o2)cc1` (centres undefined), 1.56% (inactive).

With `CC(C)c1c(O)nc(SCCOc2ccc(Cl)cc2)[nH]c1=O`, the inhibition (at 3.6 µM) is 7.19% (inactive). Turning to `CCOC(=O)C1(Cc2cccc(OC)c2)CCN(C(C)CC(C)(C)O)CC1` (centres undefined), the inhibition (at 3.6 µM) is 7.5% (inactive). Turning to `COc1ccc(OCC(O)CNCCNc2nccc(C(F)(F)F)n2)cc1` (centres undefined), the inhibition is 42.7% (inactive) (at 3.6 µM) and 10.5% under setting [1].

For `COc1ccc(NS(=O)(=O)c2ccc(N3CCOCC3)c(NC(=O)c3ccccc3Br)c2)cc1`, the inhibition (at 3.6 µM) is -4.87% (inactive). Regarding `CCN1CCc2nc(NC(=O)c3cc(F)c(F)cc3Cl)sc2C1`, for the setting “at 3.6 µM”, the inhibition was -6.97% (inactive). On the same count and under the same terms, as for `C=CCN(CC=C)C(=O)COC(=O)c1n[nH]c2ccccc12`, the figure is 5.16% (inactive). Same read-out and setting: as for `Cn1cc(S(=O)(=O)NC(c2ccccc2)c2ccccc2)c(=O)n(C)c1=O`, the figure is -1% (inactive). On the same count and under the same terms, in the case of `C/C(=N\NC(=O)c1nc(C)cc(C)n1)c1ccccc1` it was -2.86% (inactive).

Take `CCOc1ccc(CCN2C(=O)c3cccnc3C2=O)cc1OCC`: the inhibition (at 3.6 µM) is 3.14% (inactive).

In the case of `Cc1nc2nc(SCC(=O)c3ccccc3)[nH]c2cc1Br`, where the note is “at 3.6 µM”, the inhibition is 4.73% (inactive). Same read-out and setting: as for `CN(C)c1ccc(NC(=O)CSc2n[nH]c(-c3ccco3)n2)cc1`, the figure is -3.13% (inactive). Still for that read-out and setting: in the case of `O=c1ccnc(Nc2ccc(Cl)cc2)[nH]1` it was 6.37% (inactive); in that of `Oc1cccc2ccc(/C=C/c3ccc(Br)s3)nc12`, -11.7% (inactive); in that of `COc1c(N2CCN(C(=S)Nc3ccccc3F)C(C)C2)c(F)cc2c(=O)c(C(=O)O)cn(C3CC3)c12` (centres undefined), 9.08% (inactive). Still for that read-out and setting: as for `COC(=O)CC1=NN(c2ccccc2)C(=O)C1`, the figure is -13% (inactive); as for `CCOC(=O)c1sc(NC(=O)CSc2n[nH]c(CC)n2)nc1C`, -5.04% (inactive); as for `O=C(COC(=O)/C=C/c1ccc2c(c1)OCO2)NC1CCS(=O)(=O)C1` (centres undefined), -0.46% (inactive). With `Cc1ccc(CSc2nc3[nH]ncc3c(=O)[nH]2)cc1`, the inhibition is, setting by setting: (at 3.6 µM) 65.1% (inactive); under setting [1], 4.96%. For `O=C(CCS(=O)(=O)c1ccccc1Cl)Nc1ccc(S(=O)(=O)Nc2ncccn2)cc1`, under “at 3.6 µM”, the inhibition is 10% (inactive). For the compound `CC(C)(C)NC(=O)/C(=C/c1cccnc1)NC(=O)c1ccco1`, under “at 3.6 µM”, the inhibition was -0.65% (inactive). Still for that read-out and setting: in the case of `CCOc1ccc(NC(=S)N2CCCCCC2)cc1` it was -16.4% (inactive); in that of `Cc1ccccc1C(=O)Nc1ccc(N2CCCCCC2)cc1`, -4.06% (inactive). On the same count and under the same terms, in the case of `Cn1nc(C(C)(C)C)c([N+](=O)[O-])c1C(N)=O` it was 11.8% (inactive); in that of `Cc1ccc(NC(=O)NC2CCCCC2)cc1S(=O)(=O)N1CCOCC1`, -9.91% (inactive).

In the case of `CCCNc1c(N)c(=O)c1=O`, the inhibition (at 3.6 µM) was -3% (inactive).

`O=C(Nc1ccccc1F)c1ccc(Cn2cc(Br)cn2)cc1`: the inhibition (at 3.6 µM) is -3.16% (inactive). Same read-out and setting: in the case of `CCOC(=O)C(CC)/C(C)=N\NC(=O)c1cccc(C)c1` (centres undefined) it was 9.71% (inactive); in that of `CCC(C)(C)NC(=O)C(c1ccc(O)cc1)N(C(=O)Cn1nnc2ccccc21)c1ccc(NC(C)=O)cc1` (centres undefined), 4.36% (inactive); in that of `CCOC(=O)CNc1nc(Cl)nc(Nc2ccccc2)n1`, 0.72% (inactive). As for `CC1CC1C(=O)OCC(=O)c1c(N)n(C)c(=O)n(C)c1=O` (centres undefined), the inhibition (at 3.6 µM) is -8.03% (inactive). Take `CC(=O)NC(=S)Nc1ccc(NC(=O)c2cccnc2)cc1`: the inhibition (at 3.6 µM) is 2.81% (inactive). `O=C(O)C(NS(=O)(=O)c1cccc2nsnc12)c1ccccc1` (centres undefined): for the setting “at 3.6 µM”, the inhibition is -10.9% (inactive). The same measure, in the same setting: as for `CCOC(=O)C1CCN(C(=O)Nc2cccc(OC)c2)CC1`, the figure is 1.02% (inactive). Still for that read-out and setting: in the case of `CCc1ccc(-n2c(SCc3cc(=O)n4cc(Br)ccc4n3)nc3[nH]ncc3c2=O)cc1` it was -10.8% (inactive).

`CC(C)N(C(=O)CSc1nc(COc2ccccc2)nc2ccccc12)C(C)C`: the inhibition (at 3.6 µM) is -5.31% (inactive). Same read-out and setting: as for `COc1ccc(NC(=O)CSc2ncnc3[nH]ncc23)cc1`, the figure is -14.6% (inactive). On the same count and under the same terms, as for `CCc1cccc(NC(=O)CCNS(=O)(=O)c2cccc3nonc23)c1`, the figure is -2.17% (inactive); as for `Cc1ccccc1Nc1nc(N)nc(CSc2nnc3ccccn23)n1`, 4.62% (inactive); as for `COC(=O)c1sc(SC)c(S(=O)(=O)C(C)C)c1N/N=C(\C#N)S(=O)(=O)c1ccccn1`, 26.5% (inactive).

For the compound `CCN(CC)S(=O)(=O)c1ccc(NC(=O)c2cccnc2Cl)c(NC(=O)c2cccnc2Cl)c1`, where the note is “at 3.6 µM”, the inhibition was 9.89% (inactive). Same read-out and setting: as for `CCC1=NN2C(=N)/C(=C/c3cc(C)n(-c4ccccc4)c3C)C(=O)N=C2S1`, the figure is -9.8% (inactive); as for `C=CCN1C(=O)C(O)(CC(=O)c2ccccn2)c2ccccc21` (centres undefined), -20.3% (inactive); as for `Cc1nnc2n1N=C(c1ccc3c(c1)NC(=O)CO3)CS2`, -5.45% (inactive). Still for that read-out and setting: in the case of `CCC1CCCCN1C(=O)CSc1nc2c(c(=O)n(C)c(=O)n2C)n1C` (centres undefined) it was -9.61% (inactive).

For the compound `O=S(=O)(NCc1ccco1)c1cnc(Cl)c(Cl)c1`, the inhibition (at 3.6 µM) is 11.4% (inactive).

Regarding `c1csc(-c2nnc(COc3ncnc4sccc34)o2)c1`, the inhibition (at 3.6 µM) is -7.72% (inactive). Still for that read-out and setting: in the case of `COc1ccc(CCNC(=O)C(=O)Nc2ccc3nc4n(c(=O)c3c2)CCCCC4)cc1OC` it was -7.43% (inactive).

With `CCC(O)C1CCN(Cc2cn(-c3ccc(OC)cc3)nc2-c2cccc(F)c2)CC1` (centres undefined), where the note is “at 3.6 µM”, the inhibition is -7.8% (inactive). Turning to `COc1cc(N/C=C2\CC(=O)NC(C)=C2C#N)cc(OC)c1OC`, the inhibition (at 3.6 µM) is -11.2% (inactive). Still for that read-out and setting: as for `CCCc1nc2oc3c(=O)[nH]cnc3c2c2c1COC(C)(C)C2`, the figure is -9.43% (inactive). The same measure, in the same setting: as for `Clc1ccc2nc(-c3ccccc3)nc(C(Cl)Cl)c2c1`, the figure is 0.32% (inactive); as for `Cc1cc(C(=O)OCC(=O)Nc2nccs2)c2ccccc2n1`, 9.68% (inactive); as for `CC(=O)c1c(C)[nH]c(=S)c(C#N)c1-c1ccc(F)cc1`, 10.4% (inactive).

As for `COc1ccc(CNC(=O)COC(=O)/C=C/c2ccc(S(=O)(=O)N3CCOCC3)cc2)cc1`, the inhibition (at 3.6 µM) was -2.01% (inactive). Turning to `O=C(C[n+]1ccc2c(c1)nnn2-c1ccccc1)c1ccc(Cl)cc1`, the inhibition (at 3.6 µM) is -3.04% (inactive).

For the compound `CC(=O)Nc1ccc(NC(=O)CSc2nnc(COc3ccccc3C)n2CC2CCCO2)cc1` (centres undefined), the inhibition (at 3.6 µM) was 7.46% (inactive). Consider `CCn1c(CSCc2c(Cl)cccc2Cl)n[nH]c1=S`, for which the inhibition (at 3.6 µM) is -0.03% (inactive). Regarding `COc1ccc(OC)c(-n2c(=S)[nH]c3cc(C(=O)N4CCCCC4)ccc3c2=O)c1`, the inhibition (at 3.6 µM) is 4.34% (inactive). As to `N#C/C(=C(\O)C(F)(F)F)c1nnc2n1CCCCC2`, the inhibition reads like this: (at 3.6 µM) 31.1% (inactive); under setting [1], -1.52%.

`CC1=NNC(=O)C1CC(=O)N/N=C/c1ccncc1` (centres undefined): the inhibition (at 3.6 µM) was 8.8% (inactive).

For `COc1ccc(N(Cc2ccccc2)S(=O)(=O)c2cccc(C(=O)O)c2)cc1`, the inhibition (at 3.6 µM) was 1.87% (inactive). The same measure, in the same setting: as for `CN(CC(=O)Nc1ccccc1F)CC(=O)Nc1ccccc1Br`, the figure is 27.7% (inactive); as for `CCOC(=O)CNC(=O)CSc1ccc2nnc(-c3cccnc3)n2n1`, -13.1% (inactive); as for `O=S(=O)(c1ccccc1)N1CN(Cc2ccc(F)cc2)c2nc3ccccc3nc21`, -11.9% (inactive). For `CN(c1ccc(OCC(=O)NC2=NCCS2)cc1)S(=O)(=O)c1ccc(F)cc1`, the inhibition (at 3.6 µM) is 9.17% (inactive).

In the case of `CN(C)CCOc1cccc(Br)c1`, the inhibition (at 3.6 µM) was 11.8% (inactive). For the compound `N#CC1=C(N)Oc2c(ccc3cccnc23)C1c1ccncc1` (centres undefined), under “at 3.6 µM”, the inhibition is 4.04% (inactive).

Take `COc1ccc(/C=C/c2nnc(NC(=O)C(C)C)s2)cc1`: the inhibition (at 3.6 µM) was 2.36% (inactive).

The values are drawn from PubChem BioAssay AID1533 (PCMD, 2009).
